The text below walks through data of PubChem BioAssay (NCATS).

Where “and” joins values, the source holds several entries; their conditions need not be identical. Equal values may be shown once. Results filed as inconclusive are left out. Entries that show only a call come without a potency. Calls of active or inactive are those of the source. Calls come from the whole dose curve; as a rule, active = well fitted cell-killing curve with a large enough effect; inconclusive = small, poorly fitted or top-dose-only effect, or effect the other way; inactive = no such curve, though single readings can be large or run the other way.
Potency is the fitted concentration of half-maximal effect.

A short description of this assay: Viability qHTS for spleen associated tyrosine kinase inhibitor (SYKi) drug resistant MV4-11 cells (AID 1963824). Note: nearly all actives have a fitted effect of over 35% in size. The note with it: SYKi-resistant MV4-11 viability, CellTiter-Glo, 72 h; series mostly up to 45 µM. Summed up:
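SYK-inhibitor-resistant MV4-11 AML cells were seeded at 500 per well onto compound and cultured 72 hours (37 °C, 5% CO2). CellTiter-Glo was then added, and after 10 min at room temperature, luminescence gave viability.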
Turning to `CC(=O)OC[C@H]1O[C@@H]([S-])[C@H](OC(C)=O)[C@@H](OC(C)=O)[C@@H]1OC(C)=O.CC[PH+](CC)CC.[Au]`, the Potency is 0.235 µM (active).

As for `COc1ccc(C(=O)N2CCCC2=O)cc1`, the Potency result was “inactive”.

Consider `Cc1ccc2c(c1)C1CN(C)CCC1N2` (stereo not drawn), for which the Potency entry is “inactive”.

Turning to `O=C(NC(O)C(Cl)(Cl)Cl)NC(O)C(Cl)(Cl)Cl` (stereo not drawn), the Potency result was “inactive”.

Consider `COc1cc(C)[nH]c(=O)c1CNC(=O)c1c(C)n([C@H](C)C2CCOCC2)c2ccccc12`, for which the Potency result was “inactive”.

Regarding `CCC(=O)O[C@@H]1C=C2CCC3C(CCC4(C)C3CC[C@@H]4OC(=O)CC)C2CC1` (stereo partly drawn), the Potency result is “inactive”.

For the molecule `CC(C)[C@]12O[C@H]1[C@@H]1O[C@]13[C@]1(O[C@H]1C[C@H]1C4=C(CC[C@@]13C)C(=O)OC4)[C@@H]2O`, the Potency was 9.2 nM (active) and 16.6 nM (active).

As for `CC[N+](CC)(CC)CC`, the Potency result is “inactive”.

As for `COP(=S)(OC)Oc1ccc(SC)c(C)c1`, the Potency result was “inactive”.

As for `ClC1=C(Cl)C2(Cl)C(CBr)CC1(Cl)C2(Cl)Cl` (stereo not drawn), the Potency result is “inactive”.

`COP(=O)(OC)C(O)C(Cl)(Cl)Cl` (stereo not drawn): the Potency entry was “inactive”.

As for `CCC(=O)OC1(c2ccccc2)CCN(C)CC1`, the Potency entry is “inactive”.

Take `C[N+]1(CCF)[C@@H]2CC[C@H]1CC(OC(=O)C(O)(c1ccccc1)c1ccccc1)C2` (stereo partly drawn): the Potency result was “inactive”.

Consider `CN1[C@H]2CC(O)C[C@H]1[C@H]1O[C@H]12` (stereo partly drawn), for which the Potency result is “inactive”.

For the molecule `COc1cc2c(cc1F)C(c1ccccc1Cl)=Nc1c(n[nH]c1C)N2`, the Potency was 1.48 µM (active).

For `Oc1ccc(Cl)cc1Cc1ccccc1`, the Potency is 24.6 µM (active).

With `COc1cc(CC(C)N)cc(OC)c1OC` (stereo not drawn), the Potency result is “inactive”.

In the case of `N[C@@H](Cc1ccc(Oc2cc(I)c(O)c(I)c2)c(I)c1)C(=O)O`, the Potency entry was “inactive”.
